# Measured values from PubChem BioAssay (NCATS).
# Unmarked numbers belong to inactive results. Records with an inconclusive call do not appear. Entries that show only a call come without a potency. Calls of active or inactive are those of the source. Unless noted, calls come from the whole dose curve; as a rule, active = well fitted curve in the direction sought with a large enough effect; inconclusive = small, poorly fitted or top-dose-only effect, or another doubt; inactive = no such curve, though single readings can be large; an effect the other way counts as inactive or inconclusive.
# Experiments:
# [1] = Cell Viability - BJ (AID 421; calls by dose curve;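 note: potency is the fitted concentration of half-maximal effect; cells exposed to compound for 40 hours at 37 °C before readout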); conditions: BJ fibroblast viability, qHTS
# Method in brief: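 Quantitative HTS: ATP depletion in BJ cells after 40 hr compound exposure in complete culture medium, detected with CellTiter-Glo; AC50 from standard Hill fits.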
# [2] = Cell Viability - Jurkat (AID 426;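 active = dose-dependent loss of cell ATP signal giving a full or clear fitted curve, ranked by lower potency value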; note: potency is the fitted concentration of half-maximal effect); conditions: qHTS
# Method in brief: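 Jurkat (Clone E6-1) cells, 5000/well in complete medium, exposed to compounds for 40 hr at 37C; intracellular ATP measured by CellTiter-Glo luminescence after 20 min at room temperature. AC50 from Hill fits.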
# [3] = Cell Viability - HepG2 (AID 433; calls by dose curve;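 note: potency is the fitted concentration of half-maximal effect; potency for ATP loss meaning cytotoxicity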); conditions: qHTS
# Method in brief: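 In this qHTS format, a 40 h, 37 °C compound incubation of HepG2 cells in complete medium precedes a 20 min CellTiter-Glo step at room temperature. Tamoxifen and doxorubicin serve as positive controls; Hill-equation fits yield AC50.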
# [4] = Cell Viability - MRC5 (AID 434; calls by dose curve;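 note: potency is the fitted concentration of half-maximal effect; potency reflects cytotoxicity seen as loss of intracellular ATP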); conditions: MRC5 lung fibroblast viability, qHTS
# Method in brief: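 MRC5 normal human lung fibroblasts, 1500 cells/well, exposed to compound for 40 hr at 37 C. Cellular ATP was read by CellTiter-Glo luminescence; data normalized to DMSO and 100 uM tamoxifen, with AC50 from Hill fits.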
# [5] = molecular target: Mitogen-activated protein kinase 10 (Mus musculus) (UniProt Q61831); test: JNK3 AlphaScreen Assay (AID 530; active = well fitted curve in either direction with a large enough effect, not every such curve was filed as active;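 note: kinase came from lysate of stimulated human HepG2 cells; signal reports phosphorylation of biotinylated GST-cJun 1-79 at Ser73 with 10 µM ATP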)
# Method in brief: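 Pre-activated (IL-1β/TNFα) JNK3 in HepG2 lysates phosphorylates biotin-GST-cJun(1-79), 10 uM ATP; anti-phospho-cJun(Ser73) AlphaScreen read at room temperature, pH 7.6 Tris buffer. Compounds pre-incubated 15 min as titrations.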
# [6] = Cell Viability - N2a (AID 540); conditions: N2a mouse neuroblastoma cell viability; at 92.2 µM (top of the series); note: nearly all actives have a fitted effect of over 45% in size
# Method in brief: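 Mouse neuroblastoma N2a cells, 1500/well, exposed to compounds 40 h at 37 °C in complete medium. Viability measured as cellular ATP by CellTiter-Glo luminescence; AC50 from Hill fits of concentration-response.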
# [7] = Cell Viability - HUV-EC-C (AID 542); note: nearly all actives have a fitted effect of over 35% in size
# Method in brief: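 HUV-EC-C human vascular endothelial cells, 1000/well, exposed to compound for 40 hr at 37 °C in complete medium. Intracellular ATP was read by CellTiter-Glo luminescence. AC50 came from Hill-equation fits of concentration-response data.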
# [8] = Cell Viability - Mesenchymal (AID 546);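 note: cells exposed to compound for 40 hours before reading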
# Method in brief: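 Human kidney mesenchymal cells from normal renal glomeruli, 1000 cells/well, rested 5 hr at 37 °C, then treated 40 hr at 37 °C in complete medium. Cellular ATP read by CellTiter-Glo luminescence; AC50 from Hill-equation fits.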
# [9] = Cellular Toxicity (caspase-3) HepG2 (AID 654);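 note: cells exposed to compound for 16 hours before reading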
# Method in brief: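 HepG2 cells (1500/well) were treated 16 h at 37 °C in complete medium, then caspase 3/7 activity was read by Caspase-Glo luminescence. Data were normalized to DMSO and 100 uM tamoxifen; AC50 came from Hill-equation fits of qHTS concentration-response.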
# [10] = Cellular Toxicity (caspase-3) HUV-EC-C (AID 656)
# Method in brief: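 Concentration-dependent caspase 3/7 induction was assessed in HUV-EC-C cells exposed for 16 hours. Data scaled between DMSO and tamoxifen (100 uM) controls.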
# [11] = Cellular Toxicity (caspase-3) SHSY5Y (AID 657)
# Method in brief: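 Readout: caspase-cleaved peptide-aminoluciferin substrate driving luciferase light in SH-SY5Y neuroblastoma cells after 16 h treatment. Response normalized to DMSO and 10 uM staurosporine controls.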
# [12] = Cellular Toxicity (caspase-3) BJ (AID 658)
# Method in brief: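 BJ human foreskin fibroblasts, 1000 cells/well, treated 16 hours at 37 °C in complete medium; caspase 3/7 activity by Caspase-Glo luminescence after 1 hr at room temperature. Normalized to DMSO and 10 uM staurosporine; AC50 from Hill fits.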
# [13] = Cellular Toxicity (caspase-3) MRC-5 (AID 659)
# Method in brief: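 MRC-5 human normal lung fibroblasts, 1500 cells/well, treated 16 h at 37 °C in complete medium. Caspase 3/7 measured by Caspase-Glo luminescence after 1 h at room temperature. Normalized to DMSO and 10 uM staurosporine; AC50 from Hill fit.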
# [14] = Cellular Toxicity (caspase-3) Mesangial (AID 660)
# Method in brief: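 Human renal glomerular mesangial cells, 1000/well, 5 h at 37 C before 16 h compound treatment. Caspase-Glo 3/7 luminescence after 20 min; normalized to DMSO and 100 uM tamoxifen, AC50 from Hill fit.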
# [15] = Cellular Toxicity (caspase-3) SK-N-SH (AID 661)
# Method in brief: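 Human SK-N-SH neuroblastoma cells, 1500/well, were exposed to compounds for 16 hours at 37 °C. Caspase-Glo 3/7 luminescence was normalized to DMSO (basal) and 10 uM staurosporine (100%), and AC50 came from a Hill fit.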
# [16] = Cellular Toxicity (caspase-3) H-4-II-E (AID 663);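 note: cells exposed to compound for 16 hr before readout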
# Method in brief: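 Rat hepatoma H-4-II-E cells (1500/well) plated 5 hr, then exposed to compound titrations for 16 hr at 37 °C. Caspase-Glo 3/7 luminescence read after 20 min at RT; data normalized to DMSO and 100 uM tamoxifen, AC50 from Hill fits.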
# [17] = Cellular Toxicity (caspase-3) Hek293 (AID 664);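 note: cells exposed to compound for 16 h at 37 °C before readout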
# Method in brief: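 HEK293 cells in complete medium treated 16 h at 37 °C, then Caspase-Glo 3/7 luminescence read after 20 min at room temperature. Normalized to DMSO and 100 uM tamoxifen; AC50 from Hill fit of concentration-response.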
# [18] = Cellular Toxicity (caspase-3) N2a (AID 665);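 note: compound exposure lasted 16 h at 37 °C before readout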
# Method in brief: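 Mouse N2a neuroblastoma cells, 1500 per well, treated 16 h at 37 °C in complete medium; caspase-3/7 activity by Caspase-Glo luminescence after 1 h. Normalized to DMSO and 10 uM staurosporine; AC50 from Hill fits.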
# [19] = Cellular Toxicity (caspase-3) NIH 3T3 (AID 666)
# Method in brief: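 Mouse NIH 3T3 fibroblasts (1000/well) treated 16 h at 37 C; caspase-3/7 activity measured by Caspase-Glo 3/7 luminescence after 20 min. Normalized to DMSO and 100 uM tamoxifen; AC50 from Hill fits.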
# [20] = Cellular Toxicity (caspase-3) Renal Proximal Tubule (AID 667);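 note: cells exposed to compound for 16 hours at 37 °C before detection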
# Method in brief: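 Caspase-Glo 3/7 read-out, rat primary kidney proximal tubule cells. Compound exposure 16 h, 37 °C; detection after 1 h at RT. Activity scaled to DMSO and 10 uM staurosporine.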
# [21] = Confirmation and Secondary Assay for Modulators of Hemoglobin Beta Chain Splicing at IVS2 654 locus (AID 910);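 note: HeLa cells stably carrying EGFP split by mutant beta-globin IVS2-654 intron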
# Method in brief: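 HeLa cells stably expressing EGFP interrupted by β-globin IVS2-654 intron, seeded overnight in Opti-MEM/2% FCS, then treated 2 days at 37 °C. Restored splicing read as total peak GFP intensity per well by laser scanning cytometry (488 nm excitation, 500–520 nm emission); 500 nM antisense PNA as control.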
# [22] = Cell Viability - LYMP2-001 (AID 921);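 note: cells exposed to compound for 24 h at 37 °C; nearly all actives have a fitted effect of over 70% in size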
# Method in brief: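 A lymphoblastoid cell line of human origin was treated with library compounds across a concentration series for 24 hours, and viable cell number was estimated from ATP-driven luciferase light output. Hill modeling gave AC50.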
# [23] = Confirmation and Secondary Assay for Modulators of Hemoglobin Beta Chain Splicing at IVS2 705 locus (AID 930);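 note: HeLa cells stably expressing the EGFP-705 splicing reporter; GFP fluorescence per well restored by corrected splicing of the IVS2-705 intron in EGFP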
# Method in brief: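 HeLa IVS2-705 EGFP reporter cells, 500/well, compound 2 d at 37C; correct splicing yields fluorescent EGFP. Control: 500 nM antisense PNA. Read-out: total peak GFP intensity.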
smiles,measurement,setting,value
Oc1c(Cl)c(Cl)c(Cl)c(Cl)c1Cl,Potency,[1],> 92 µM
same,Potency,[2],47.6 µM (active)
same,Potency,[3],> 92 µM
same,Potency,[4],> 92 µM
same,outcome,[5],inactive
same,"activity change, negative = cytotoxicity",[6],-109% (active)
same,outcome,[7],inactive
same,outcome,[8],inactive
same,outcome,[9],inactive
same,outcome,[10],inactive
same,outcome,[11],inactive
same,outcome,[12],inactive
same,outcome,[13],inactive
same,outcome,[14],inactive
same,outcome,[15],inactive
same,outcome,[16],inactive
same,outcome,[17],inactive
same,outcome,[18],inactive
same,outcome,[19],inactive
same,outcome,[20],inactive
same,Potency,[21],inactive
same,outcome,[22],inactive
same,outcome,[23],inactive
